Source: PubChem BioAssay (NCI)
Compounds without any hit were thinned out: in the full panel of roughly 83,000, 20% have a hit.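 48-hour exposure, single concentration, 96-well plates; percent growth endpoint where 0 means no net growth. Active: below 10.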 Activity calls are given as the source filed them.

Experiments:
Assay in all cases: NCI-60 one-dose screen, 48 h (100 = growth as untreated, 0 = no growth, -100 = all killed)
Details in all cases: 10 µM unless noted
SK-MEL-2 melanoma = test system: SK-MEL-2 melanoma
EKVX NSCLC = test system: EKVX NSCLC
SN12C renal = test system: SN12C renal
UO-31 renal = test system: UO-31 renal
TK-10 renal = test system: TK-10 renal
ACHN renal = test system: ACHN renal
CAKI-1 renal = test system: CAKI-1 renal
A498 renal = test system: A498 renal
CCRF-CEM leukemia = test system: CCRF-CEM leukemia
MOLT-4 leukemia = test system: MOLT-4 leukemia
SR leukemia = test system: SR leukemia
RPMI-8226 leukemia = test system: RPMI-8226 leukemia
OVCAR-8 ovarian = test system: OVCAR-8 ovarian
OVCAR-4 ovarian = test system: OVCAR-4 ovarian
SK-OV-3 ovarian = test system: SK-OV-3 ovarian
IGROV1 ovarian = test system: IGROV1 ovarian
OVCAR-3 ovarian = test system: OVCAR-3 ovarian
HS 578T breast = test system: HS 578T breast
NCI/ADR-RES ovarian = test system: NCI/ADR-RES ovarian
OVCAR-5 ovarian = test system: OVCAR-5 ovarian

Measured: growth

Cc1ccc(/C=C/c2n(Cc3ccc4ccccc4c3)c3ccccc3[n+]2Cc2ccc3ccccc3c2)cc1
active: SK-MEL-2 melanoma -97.7% | EKVX NSCLC -95.7% | SN12C renal -56.1% | UO-31 renal -96% | TK-10 renal -80% | ACHN renal -96.1% | CAKI-1 renal -94.6% | A498 renal -82.5% | CCRF-CEM leukemia -66.1% | MOLT-4 leukemia -25.9% | SR leukemia -34.2% | RPMI-8226 leukemia -71% | OVCAR-8 ovarian -59.8% | OVCAR-4 ovarian -70.5% | SK-OV-3 ovarian -87.1% | IGROV1 ovarian -76% | OVCAR-3 ovarian -83.3% | HS 578T breast -46.2% | NCI/ADR-RES ovarian -48.1%

COc1ccc2[nH]cc(-c3cc(N)n4nc(-c5cn(C)c6ccccc56)cc4n3)c2c1
active: SK-MEL-2 melanoma -96% | EKVX NSCLC -82.8% | SN12C renal -73.2% | UO-31 renal -93.7% | TK-10 renal -95.3% | ACHN renal -100% | CAKI-1 renal -96% | A498 renal -80.6% | CCRF-CEM leukemia -39.3% | MOLT-4 leukemia -41.4% | SR leukemia 9.5% | RPMI-8226 leukemia -18% | OVCAR-8 ovarian -95.6% | OVCAR-4 ovarian -58.3% | SK-OV-3 ovarian -84% | IGROV1 ovarian -64.2% | OVCAR-3 ovarian -43% | HS 578T breast -7.76% | NCI/ADR-RES ovarian -45.3%

CC12CC[C@@H]3[C@]4(C)COC(c5cn[nH]c5-c5ccc(Br)cc5)O[C@@H]4CC[C@@]3(C)[C@@H]1CC(C1=CCOC1=O)O2 (stereo partly specified)
inactive: SK-MEL-2 melanoma 52.4% | EKVX NSCLC 43.2% | SN12C renal 57.5% | UO-31 renal 25.1% | TK-10 renal 54.6% | ACHN renal 47% | CAKI-1 renal 43.3% | A498 renal 97.8% | CCRF-CEM leukemia 51.4% | SR leukemia 40.6% | RPMI-8226 leukemia 24.9% | OVCAR-5 ovarian 81.5% | OVCAR-4 ovarian 36.1% | SK-OV-3 ovarian 73.5% | IGROV1 ovarian 50.3% | OVCAR-3 ovarian 56% | HS 578T breast 55.6% | NCI/ADR-RES ovarian 51.9%
active: MOLT-4 leukemia -0.166%

N#Cc1c(-c2ccccc2Cl)cc(-c2c[nH]c3ccccc23)[nH]c1=O
inactive: SK-MEL-2 melanoma 49% | EKVX NSCLC 68.1% | SN12C renal 61.5% | UO-31 renal 58.7% | TK-10 renal 102% | ACHN renal 63.9% | CAKI-1 renal 55.5% | A498 renal 116% | CCRF-CEM leukemia 32.2% | MOLT-4 leukemia 34.7% | RPMI-8226 leukemia 70.7% | OVCAR-8 ovarian 87.4% | OVCAR-5 ovarian 82.1% | SK-OV-3 ovarian 87.8% | IGROV1 ovarian 78.5% | OVCAR-3 ovarian 93.8% | NCI/ADR-RES ovarian 82.3%
active: SR leukemia 9.99%

O=C(Cn1nc(-c2ccccc2)ccc1=O)N/N=C/c1ccc(N2CCOCC2)cc1
inactive: SK-MEL-2 melanoma 98.1% | EKVX NSCLC 95.3% | SN12C renal 94.9% | UO-31 renal 75.8% | TK-10 renal 103% | ACHN renal 95.7% | CAKI-1 renal 90.8% | A498 renal 84% | CCRF-CEM leukemia 92.5% | MOLT-4 leukemia 98.1% | SR leukemia 85.9% | RPMI-8226 leukemia 87.8% | OVCAR-8 ovarian 102% | OVCAR-5 ovarian 107% | SK-OV-3 ovarian 107% | IGROV1 ovarian 113% | OVCAR-3 ovarian 103% | HS 578T breast 86.6% | NCI/ADR-RES ovarian 95.5%

CCCCSc1nc(Nc2ccc(S(N)(=O)=O)cc2)c(C#N)c(-c2ccc(Cl)cc2)n1
inactive: SK-MEL-2 melanoma 118% | EKVX NSCLC 34.7% | UO-31 renal 14.6% | TK-10 renal 77.1% | CAKI-1 renal 55% | A498 renal 108% | CCRF-CEM leukemia 95% | MOLT-4 leukemia 52.8% | SR leukemia 19.4% | RPMI-8226 leukemia 52.7% | OVCAR-5 ovarian 51.5% | SK-OV-3 ovarian 30.4% | IGROV1 ovarian 37.5% | OVCAR-3 ovarian 54.1% | HS 578T breast 64.8% | NCI/ADR-RES ovarian 16.4%
active: SN12C renal -20.3% | ACHN renal -66.9% | OVCAR-8 ovarian -2.51%

Cc1cccc(NC(=O)CN2CCN(c3ncnc4c3cnn4-c3ccccc3)CC2)c1
inactive: SK-MEL-2 melanoma 80.2% | EKVX NSCLC 85.9% | SN12C renal 83.4% | UO-31 renal 54.9% | TK-10 renal 130% | ACHN renal 79.9% | CAKI-1 renal 82.9% | A498 renal 98% | CCRF-CEM leukemia 76.7% | MOLT-4 leukemia 75% | SR leukemia 55.9% | RPMI-8226 leukemia 75.2% | OVCAR-5 ovarian 94.7% | OVCAR-4 ovarian 91.4% | SK-OV-3 ovarian 99.7% | IGROV1 ovarian 83.9% | OVCAR-3 ovarian 98.9% | HS 578T breast 88.2% | NCI/ADR-RES ovarian 89.4%

COCOc1cc2c(=O)c(C)c(C(=O)N[C@@H](Cc3ccccc3)C(O)C(=O)NCc3ccccc3)oc2cc1OC (stereo partly specified)
inactive: EKVX NSCLC 78.4% | SN12C renal 42.7% | UO-31 renal 81.5% | TK-10 renal 88.8% | ACHN renal 83.7% | CAKI-1 renal 50.5% | CCRF-CEM leukemia 96.1% | MOLT-4 leukemia 87.8% | RPMI-8226 leukemia 67.3% | OVCAR-5 ovarian 92.5% | OVCAR-4 ovarian 28.2% | SK-OV-3 ovarian 22.8% | IGROV1 ovarian 57.6% | OVCAR-3 ovarian 65.4% | NCI/ADR-RES ovarian 88%
active: SK-MEL-2 melanoma -2.79% | A498 renal -6.29% | OVCAR-8 ovarian 2.29% | HS 578T breast 9.01%
